Source: article PMC7862700, “An all-to-all approach to the identification of sequence-specific readers for epigenetic DNA modifications on cytosine”

How the values were obtained:
Assay in all cases: DAPPL (digital affinity profiling via proximity ligation, sequencing); 10 mM Tris-HCl pH 7.5, 50 mM NaCl, 1 mM DTT, 4% glycerol, room temperature, 30 min; GST-TFs on glutathione beads, 16-mer random dsDNA library, 0.1% formaldehyde crosslink after washing; high values mean tight binding
Conditions in all cases: protein: recombinant; tags: N-terminal GST; dsDNA, one strand shown
[1] = biological target: T1, FLI1 (Homo sapiens, UniProt Q01543 1-452)
T1 sequence: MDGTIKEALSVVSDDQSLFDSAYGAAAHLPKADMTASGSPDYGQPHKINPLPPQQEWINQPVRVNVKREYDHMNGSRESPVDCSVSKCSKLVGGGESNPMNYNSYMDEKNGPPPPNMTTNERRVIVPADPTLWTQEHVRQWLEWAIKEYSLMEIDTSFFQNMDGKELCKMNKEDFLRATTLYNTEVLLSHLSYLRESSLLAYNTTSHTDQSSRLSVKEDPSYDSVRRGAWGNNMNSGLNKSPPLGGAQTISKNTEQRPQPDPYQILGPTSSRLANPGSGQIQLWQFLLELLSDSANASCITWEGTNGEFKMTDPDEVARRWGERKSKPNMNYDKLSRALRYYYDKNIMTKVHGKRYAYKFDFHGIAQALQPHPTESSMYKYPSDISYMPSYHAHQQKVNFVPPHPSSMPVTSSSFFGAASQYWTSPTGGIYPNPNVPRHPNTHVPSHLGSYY
Summary of the method: (§1)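 GST fusions of human transcription factors were expressed in yeast and captured with glutathione beads. Once given DNA barcodes and pooled alongside a tag-only sample, they were incubated for 30 min at room temperature with 200 nmole of a random double-stranded 16-mer DNA library in Tris/NaCl/DTT/glycerol buffer, then washed, crosslinked (0.1% formaldehyde), proximity-ligated, PCR-amplified and sequenced on an Illumina NextSeq500. The binding signal of each hexamer is its read frequency for a factor divided by its frequency for the tag-only sample.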

[2] = biological target: T2, ELK1 (Homo sapiens, UniProt P19419 1-428)
T2 sequence: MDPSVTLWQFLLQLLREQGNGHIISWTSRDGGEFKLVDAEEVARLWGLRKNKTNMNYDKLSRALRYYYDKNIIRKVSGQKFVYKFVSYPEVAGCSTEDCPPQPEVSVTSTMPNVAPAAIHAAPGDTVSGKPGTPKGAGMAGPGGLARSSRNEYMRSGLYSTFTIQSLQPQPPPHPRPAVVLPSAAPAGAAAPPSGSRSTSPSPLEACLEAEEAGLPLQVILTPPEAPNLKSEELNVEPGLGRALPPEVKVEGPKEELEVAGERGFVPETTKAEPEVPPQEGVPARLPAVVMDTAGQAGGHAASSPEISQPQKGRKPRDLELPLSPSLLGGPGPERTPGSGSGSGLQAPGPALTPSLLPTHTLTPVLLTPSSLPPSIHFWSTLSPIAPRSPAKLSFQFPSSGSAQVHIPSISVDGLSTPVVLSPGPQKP
Summary of the method: as §1

[3] = biological target: T3, GABPA (Homo sapiens, UniProt Q06546 1-454)
T3 sequence: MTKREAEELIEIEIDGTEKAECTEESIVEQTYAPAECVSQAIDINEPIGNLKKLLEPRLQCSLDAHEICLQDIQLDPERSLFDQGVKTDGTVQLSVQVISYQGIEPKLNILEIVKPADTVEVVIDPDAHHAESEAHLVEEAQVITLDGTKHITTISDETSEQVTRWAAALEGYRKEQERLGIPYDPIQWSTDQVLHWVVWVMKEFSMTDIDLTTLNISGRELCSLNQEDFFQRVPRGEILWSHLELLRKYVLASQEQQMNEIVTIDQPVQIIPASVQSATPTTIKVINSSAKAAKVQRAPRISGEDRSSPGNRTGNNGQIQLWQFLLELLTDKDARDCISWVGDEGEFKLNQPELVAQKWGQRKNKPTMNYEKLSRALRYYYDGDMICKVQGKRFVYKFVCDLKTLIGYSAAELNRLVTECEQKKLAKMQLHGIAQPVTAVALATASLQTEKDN
Summary of the method: as §1

[4] = biological target: T4, ERG (Homo sapiens, UniProt P11308 1-479)
T4 sequence: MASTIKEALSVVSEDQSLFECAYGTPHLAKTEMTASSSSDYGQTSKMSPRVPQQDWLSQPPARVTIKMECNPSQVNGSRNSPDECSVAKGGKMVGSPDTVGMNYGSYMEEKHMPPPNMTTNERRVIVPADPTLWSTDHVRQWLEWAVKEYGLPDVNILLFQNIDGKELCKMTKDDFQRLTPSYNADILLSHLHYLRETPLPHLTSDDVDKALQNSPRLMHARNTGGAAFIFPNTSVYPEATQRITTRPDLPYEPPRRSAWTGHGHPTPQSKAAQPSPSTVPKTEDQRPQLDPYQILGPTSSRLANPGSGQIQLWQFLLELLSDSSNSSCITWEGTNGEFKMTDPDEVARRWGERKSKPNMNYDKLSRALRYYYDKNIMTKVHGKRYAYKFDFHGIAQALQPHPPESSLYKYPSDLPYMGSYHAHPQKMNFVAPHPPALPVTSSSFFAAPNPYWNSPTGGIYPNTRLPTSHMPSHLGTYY
Summary of the method: as §1

[5] = biological target: ELF1 (Homo sapiens, UniProt P32519 1-619)
ELF1, sequence (P32519 whole entry): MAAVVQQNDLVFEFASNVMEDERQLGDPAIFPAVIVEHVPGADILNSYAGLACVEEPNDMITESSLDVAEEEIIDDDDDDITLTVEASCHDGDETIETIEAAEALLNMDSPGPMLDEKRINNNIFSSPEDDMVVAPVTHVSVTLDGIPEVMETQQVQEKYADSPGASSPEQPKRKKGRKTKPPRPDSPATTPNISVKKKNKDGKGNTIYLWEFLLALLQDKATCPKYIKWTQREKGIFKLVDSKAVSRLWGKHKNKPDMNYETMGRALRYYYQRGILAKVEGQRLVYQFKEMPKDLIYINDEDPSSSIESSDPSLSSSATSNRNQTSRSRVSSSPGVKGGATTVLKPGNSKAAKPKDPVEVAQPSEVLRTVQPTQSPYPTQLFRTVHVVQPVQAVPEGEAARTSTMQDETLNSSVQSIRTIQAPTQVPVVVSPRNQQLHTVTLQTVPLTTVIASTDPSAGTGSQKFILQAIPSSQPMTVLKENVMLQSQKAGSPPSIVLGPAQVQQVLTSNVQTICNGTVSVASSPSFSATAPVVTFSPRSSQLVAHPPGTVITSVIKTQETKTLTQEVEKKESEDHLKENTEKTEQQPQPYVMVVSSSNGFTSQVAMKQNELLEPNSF
Summary of the method: as §1

[6] = biological target: T5, EHF (Homo sapiens, UniProt Q9NZC4 1-300)
T5 sequence: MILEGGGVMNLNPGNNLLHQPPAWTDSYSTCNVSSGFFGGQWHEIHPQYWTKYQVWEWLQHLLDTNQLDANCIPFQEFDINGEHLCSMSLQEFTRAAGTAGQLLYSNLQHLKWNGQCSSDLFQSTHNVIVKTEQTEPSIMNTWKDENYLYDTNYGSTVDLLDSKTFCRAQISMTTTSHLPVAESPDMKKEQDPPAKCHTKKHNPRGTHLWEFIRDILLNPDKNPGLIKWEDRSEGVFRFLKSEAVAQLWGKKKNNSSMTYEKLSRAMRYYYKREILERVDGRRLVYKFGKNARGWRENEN
Summary of the method: as §1

[7] = biological target: SPI1 (Homo sapiens, UniProt P17947 1-270)
Summary of the method: as §1

[8] = biological target: SPIB (Homo sapiens, UniProt Q01892 1-262)
SPIB, sequence (Q01892 whole entry): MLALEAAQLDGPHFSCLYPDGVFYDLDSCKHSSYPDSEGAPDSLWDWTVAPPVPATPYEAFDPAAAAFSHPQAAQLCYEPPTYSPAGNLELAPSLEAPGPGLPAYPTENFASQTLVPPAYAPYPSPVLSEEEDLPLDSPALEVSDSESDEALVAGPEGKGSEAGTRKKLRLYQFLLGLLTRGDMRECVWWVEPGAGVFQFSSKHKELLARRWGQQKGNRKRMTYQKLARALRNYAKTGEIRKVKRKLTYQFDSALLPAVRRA
Summary of the method: as §1

[9] = biological target: T6, ELK3 (Homo sapiens, UniProt P41970 1-407)
T6 sequence: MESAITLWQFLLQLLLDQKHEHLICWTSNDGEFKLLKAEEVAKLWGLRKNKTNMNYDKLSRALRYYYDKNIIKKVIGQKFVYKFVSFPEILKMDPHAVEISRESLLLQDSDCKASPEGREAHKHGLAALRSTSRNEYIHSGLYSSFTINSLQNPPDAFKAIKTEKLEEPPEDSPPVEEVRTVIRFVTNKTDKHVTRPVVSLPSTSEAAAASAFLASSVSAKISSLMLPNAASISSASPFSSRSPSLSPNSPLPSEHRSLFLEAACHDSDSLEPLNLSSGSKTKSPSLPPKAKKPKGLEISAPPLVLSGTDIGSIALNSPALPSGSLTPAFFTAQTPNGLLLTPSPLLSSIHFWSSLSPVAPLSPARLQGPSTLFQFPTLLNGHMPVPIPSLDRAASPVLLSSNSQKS
Summary of the method: as §1

ACCGTC
binding signal [1]: 1.25 fold enrichment (6-mer frequency, TF over GST control)
binding signal [2]: 1.21 fold enrichment (6-mer frequency, TF over GST control)
binding signal [3]: 1.26 fold enrichment (6-mer frequency, TF over GST control)
binding signal [4]: 1.15 fold enrichment (6-mer frequency, TF over GST control)
binding signal [5]: 1.19 fold enrichment (6-mer frequency, TF over GST control)
binding signal [6]: 1.07 fold enrichment (6-mer frequency, TF over GST control)
binding signal [7]: 1.18 fold enrichment (6-mer frequency, TF over GST control)
binding signal [8]: 1.09 fold enrichment (6-mer frequency, TF over GST control)
binding signal [9]: 1.22 fold enrichment (6-mer frequency, TF over GST control)
